Each structure is given as a SMILES string. About 83,000 compounds went through this panel and 20% of them were active in at least one assay; those are over-represented in the sample as a whole.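 Results are percent growth after 48 hours of single-concentration exposure. 100 means growth as in untreated cells, lower positive values show inhibition; negative values down to -100 show cell death.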 Values without a mark were called inactive. Active and inactive are the calls of the source. The calls were made as follows: active = growth percent below 10; inactive = the rest.

This test concerns 786-0 renal. The test is described as follows: NCI-60 one-dose screen, 48 h (100 = growth as untreated, 0 = no growth, -100 = all killed). Particulars: 10 µM unless noted.
For `COc1cc(C(=O)/C=C/c2c(-c3ccc(F)cc3)nc3sccn23)cc(OC)c1OC`, the growth was 61.5%. Consider `Nc1nc(N)c2c(n1)NC(c1ccc(F)cc1)C1CCc3ccccc3C1=N2` (configuration not stated), for which the growth is 60.9%.

With `COc1ccc(-c2cc(-c3ccc(Cl)cc3)nc(NCCCCNc3ccnc4cc(Cl)ccc34)n2)cc1`, the growth was 73.5%.

For the compound `Cc1cc(C)nc(SCC(=O)Nc2cccc(N=Cc3ccccc3O)c2)n1`, the growth is 103%. Next, `O=C(Nc1ccc(Nc2ccncc2)cc1)c1ccc([N+](=O)[O-])cc1`: 56.7%; `O=C1COCCN1c1ccc(NCc2cn(Cc3cccc4ccccc34)c3ccccc23)cc1`: 98.8%. Then `O=C1/C(=C\c2cccn2Cc2ccccc2)c2ccccc2N1c1c(Cl)cccc1Cl`, with 89%; and `CCCCCN(CCCCC)CCCCCCCCN1CCCc2ccccc21`, with 96.6%; and `CC(C)CSc1ncnc2nc[nH]c12`, with 93.8%. Next, `CCN(CC)CCCC(C)Nc1ccnc2cc(Cl)c(SCc3ccccc3)cc12` (configuration not stated): -93.3% (active); `O=C(Nc1ccc(C(=O)/C=C/c2ccc(N3CCOCC3)cc2)cc1)Nc1ccc([N+](=O)[O-])cc1`: 111%; `Cc1ccc(-c2cn(C/C=C3\C=CN(S(=O)(=O)c4ccccc4)CC3)nn2)cc1`: 101%. Regarding `CCOc1ccc2sc(NS(=O)(=O)c3ccc(N)cc3)nc2c1`, the growth was 115%. Next, `O=C(NCCCNC(=O)OCc1ccc2c(Br)cc(Br)c(O)c2n1)OCc1ccc2c(Br)cc(Br)c(O)c2n1`: -58.9% (active); `C=CCc1nc2ccccc2s1`: 108%.

Regarding `CCN(CC)CCCNCc1cc(-c2ccccc2)nc2ccccc12`, the growth was 76.1%. Then `C=C(C)[C@@H]1CC[C@]2(C(N)=O)CC[C@]3(C)[C@H](CC[C@@H]4[C@@]5(C)C/C(=C/c6cccnc6)C(=O)C(C)(C)[C@@H]5CC[C@]43C)[C@@H]12`, with 18.1% [100 µM]. Next, `COC(=O)C(=Cc1ccccc1[N+](=O)[O-])C(=O)OC`: 41.3%; `CCOC(CNC(=O)c1cccc([N+](=O)[O-])c1)OCC`: 101%; `Cc1ccc(-c2cc(O)c(-c3ccc(C)cc3C)cc2O)c(C)c1`: 60%.

Regarding `Fc1cc2[nH]ncc2c2c3c(c(-c4cn[nH]c4)nc12)CCCC3`, the growth is 12.1%. Then `O=C(CCN1CCCCC1)c1ccc(Cl)cc1`, with 103%; and `CCOC(=O)C1=C(C(=O)c2ccc(Br)cc2)C(c2ccc(Br)cc2)NC(=S)N1` (configuration not stated), with 106%. Next, `Cn1cc(-c2noc(-c3cn(C)c4ncc(F)cc34)n2)c2cc(Cl)ccc21`: 9.09% (active); `O=[N+]([O-])c1cc([N+](=O)[O-])c(NN=C(c2ccc(O)cc2)c2ccc(O)cc2)cc1Cl`: -89% (active). Then `NNC(=O)c1ccc(C(=O)NN)cc1`, with 114%; and `CN(C)CCOc1ccc(/C(=C(/CCCl)c2ccccc2)c2ccccc2)cc1`, with -28.5% (active); and `CC(=O)Nc1ccc2nc3ccc(NC(C)=O)cc3[n+](-c3ccccc3)c2c1`, with 102%. Take `COc1ccc(/C=C(/C(=O)c2ccc(Cl)cc2)C(=O)C(F)(F)F)cc1`: the growth was 99.1%.

For `COc1cc2c(c(OC)c1)C1c3cc(OC)ccc3NC(=O)N1CC2` (configuration not stated), the growth was 95.6%. Next, `COc1ccc(C=C2c3ccccc3-c3ccccc32)cc1`: 58.5%.

With `O=S(=O)(c1ccc(N/N=C\c2ccccc2Cl)cc1)c1ccc(N/N=C/c2ccccc2Cl)cc1`, the growth was 98.4%. Then `CSc1nc(N)c(N=Nc2ccc(S(=O)(=O)Nc3nnc(C)s3)cc2)c(=O)[nH]1`, with 114%; and `C=C(C)[C@@H]1CC[C@]2(C)[C@H](CC=C3[C@@H]4[C@@H](C)[C@H](C)CC[C@]4(C(N)=O)CC[C@]32C)[C@@]1(C)CCC#N`, with -36.5% [100 µM] (active). Next, `CCOC(=O)CC(c1ccccc1)C(C#N)c1ccccc1` (configuration not stated): 98.7%. `Clc1ccc(/C=N/Nc2nc3ccccc3s2)c(Cl)c1`: the growth was 90.7%. Then `CC1(C)CC[C@]2(C(=O)O)CC[C@]3(C)[C@H](CC[C@@H]4[C@@]5(C)CCC(=O)C(C)(C)[C@@H]5CC[C@]43C)[C@H]2[C@H]1OC(=O)C(F)(F)F`, with -72.7% [100 µM] (active).
